Bioassay records as filed in PubChem.
This is a sample that favours compounds with a hit; in the whole collection about 1.9% have one here.
EP2 modulator = EP2 receptor modulators, cAMP readout, primary screen, cell-based, HTRF cAMP, PGE2 stimulation; Prostaglandin E2 receptor EP2 subtype (Homo sapiens), P43116; EP2-expressing cells, cAMP HTRF FRET, PGE2 co-stimulation; induction, % at 25 µM; 260,000 tested, 0.83% active; AID 940, 2007;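 active means compounds whose cAMP rise, as percent of the full-agonist control response, exceeds 60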;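 further: rat C6 glioma line stably carrying human EP2 under a CMV promoter; the protocol text gives 20 µM as final concentration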
m-calpain inh = inhibitors of pig calpain II, primary screen, biochemical, fluorogenic peptide substrate, 1536-well; purified calpain II, 30 min; inhibition, % at 16 µM; 220,000 tested, 0.37% active;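 active means inhibition above about 50%, limit read from the data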
Furin inh = human furin inhibitors, primary screen, biochemical, fluorescence intensity | P09958 | purified furin, fluorogenic substrate cleavage | inhibition, % at 20 µM or 30 µM | 220,000 tested, 0.061% active; in the data active means inhibition above about 25%
Target sequence (P09958 108-714 limits assumed): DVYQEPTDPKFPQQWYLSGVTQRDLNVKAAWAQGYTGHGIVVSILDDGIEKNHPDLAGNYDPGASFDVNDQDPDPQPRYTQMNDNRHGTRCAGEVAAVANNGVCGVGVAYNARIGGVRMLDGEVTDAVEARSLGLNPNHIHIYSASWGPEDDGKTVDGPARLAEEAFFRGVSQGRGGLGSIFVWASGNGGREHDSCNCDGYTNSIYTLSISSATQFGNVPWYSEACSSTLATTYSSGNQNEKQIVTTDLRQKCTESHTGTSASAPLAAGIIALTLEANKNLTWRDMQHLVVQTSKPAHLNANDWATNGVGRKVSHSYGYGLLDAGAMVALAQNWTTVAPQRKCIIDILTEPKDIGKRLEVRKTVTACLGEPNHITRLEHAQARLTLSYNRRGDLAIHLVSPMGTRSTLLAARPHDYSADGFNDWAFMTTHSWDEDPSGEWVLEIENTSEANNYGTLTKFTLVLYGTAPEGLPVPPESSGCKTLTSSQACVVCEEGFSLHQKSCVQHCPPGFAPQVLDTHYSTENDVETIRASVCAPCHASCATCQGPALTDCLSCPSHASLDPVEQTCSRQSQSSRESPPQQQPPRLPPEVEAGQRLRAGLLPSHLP
HMGR II inh = inhibitors of E. faecalis class II HMGR, primary screen, biochemical, Enterococcus faecalis; HMG-CoA reductase (Enterococcus faecalis, mvaE); purified E. faecalis HMGR, NADPH absorbance 340 nm kinetic; inhibition, % at 10 µM; 190,000 tested, 0.41% active;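 active means inhibition above a set limit, the median over all tested compounds plus 3 SD, cut at about 9.5% in these data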;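 further: enzyme runs in reverse so mevalonate oxidation gives rising NADPH absorbance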
PGE2 EP2 inh = human EP2 receptor antagonists, primary screen, TR-FRET cAMP, C6 glioma cells. C6 glioma cells expressing human EP2; cells stimulated with saturating PGE2. inhibition, % at 25 µM. Prostaglandin E2 receptor EP2 subtype (Homo sapiens), P43116. 260,000 tested, 0.52% active;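 active means percent inhibition above 40 after rounding to a whole number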;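 further: rat C6 glioma host cells with rolipram phosphodiesterase inhibitor present; the protocol text gives 20 µM as final concentration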
Numbers stand for hits; - = inactive; . = no result given; ! = not active in a repeat.

SMILES	EP2 modulator	m-calpain inh	Furin inh	HMGR II inh	PGE2 EP2 inh
Cc1cccc(C2NC(C(=O)O)CS2)c1 (stereo not drawn)	-	.	.	.	-
CCC(=O)c1ccc(-c2ccccc2)cc1	-	-	-	-	-
O=C(Cn1nc(C(F)(F)F)c2c1CCCC2)NCCCc1ccccn1	-	.	.	.	-
Cn1c(=O)c2c(SCc3ccccn3)nc(C3CC3)nc2n(C)c1=O	-	-	-	-	-
CCC(=O)N1CCN(c2ccc(NC(=O)c3ccc(F)cc3)cc2)CC1	-	.	.	.	-
CCN(CC)c1nc(Oc2ccc(C(=O)OC)cc2)nc(N2CCOCC2)n1	62	-	-	-	-
COc1ccc(C[C@H]2COC(=O)[C@@H]2Cc2ccc(OC3OC(CO)C(O)C(O)C3O)c(OC)c2)cc1OC (stereo partly drawn)	-	-	-	20	-
CCn1nnc(NC(=O)c2ccc3ccccc3c2)n1	-	.	.	.	-
CCOc1ccccc1NC(=S)Nc1ncccc1C	-	-	-	-	41
Cc1ccc(-c2nn(C(C)(C)C)c3ncnc(NS(=O)(=O)c4ccc([N+](=O)[O-])cc4)c23)cc1	61.5	-	-	-	-
CCOC(=O)CSc1nc(CC)nc2ccccc12	-	-	-	-	-
O=C(Cn1cc(C(=O)C(F)(F)F)c2ccccc21)N1CCOCC1	-	-	-	14	-
Cc1cc(C)n(-c2ccc(C(=O)N3C4CCC3CC(c3ccc(F)cc3)C4)cc2)n1 (stereo not drawn)	-	.	.	.	.
Cn1c(N)c(C(=O)COC(=O)C2CCCCC2)c(=O)n(C)c1=O	-	89	-	-	-
COc1ccc(-c2nc(-c3ccc(O)cc3O)cs2)cc1OC	-	-	-	-	82.2
O=C(CSc1nnnn1-c1ccccc1)Nc1ccc(N2CCOCC2)c(Cl)c1	-	-	-	15.2	-
Cc1cc2cc(CN(Cc3ccco3)Cc3nnnn3CC3CCCO3)c(=O)[nH]c2cc1C (stereo not drawn)	-	.	.	.	-
NC(=O)CSc1nnc(-c2cccs2)o1	-	.	.	.	-
COC(=O)C1=C(CSc2nc3c(cc2C#N)CN(C)CC3)OC(N)=C(C#N)C1c1ccc(F)cc1 (stereo not drawn)	-	-	-	14.0	-
CCOC(=O)N1CCc2c(sc(NC(=O)Cc3ccccc3)c2C(=O)c2ccc(OC)cc2)C1	-	-	-	.	-
CC1CCN(CC(O)c2ccc3c(c2)CCCN3C(=O)c2cccc(F)c2)CC1 (stereo not drawn)	-	.	.	.	-
Cc1[nH]cnc1CN(Cc1cccc(F)c1)CC1CCCO1 (stereo not drawn)	-	.	.	.	-
Cn1c(CN2CCCC2)c(C#N)c2ccccc21	-	-	-	15.3	-
Nc1cc(-c2cccs2)nn(CC(=O)NCC2CC2)c1=O	-	.	.	.	-
CC(=O)/C(N=Nc1ccc(-n2ccc(C(F)(F)F)n2)cc1)=C(\C)O	-	93	-	.	-
SMILES	EP2 modulator	m-calpain inh	Furin inh	HMGR II inh	PGE2 EP2 inh
COC1(OC)N=C(NC(=O)Nc2ccccc2)C2(C#N)C(c3ccccc3)C12C#N (stereo not drawn)	.	.	-	13.5	-
CC1(C)Cc2c(C#N)c(N3CCN(C(=O)c4ccccc4)CC3)nc(-c3ccco3)c2CS1	-	-	-	-	-
CCOC(=O)c1cc(C(C)=O)n2ccccc12	-	-	-	-	-
CSc1ccc(-c2nnn(Cc3ccccn3)n2)cc1	-	-	-	-	-
Cc1ccc2[nH]c(C)cc(=S)c2c1	75.0!	-	-	-	-
Cc1nn(CC(=O)NCCc2ccco2)c(=O)c2cc3sccc3n12	-	.	.	.	.
O=c1c2ccccc2nc(SCCN2CCOCC2)n1Cc1ccccc1	-	.	.	.	-
O=C(CN1CCC(c2nc3ccccc3[nH]2)CC1)Nc1cc(C(F)(F)F)ccc1Cl	-	.	.	.	-
CCc1ccc(C(=O)OCC(=O)c2c(N)n(CC(C)C)c(=O)n(C)c2=O)cc1	-	82	-	-	-
CSc1nc2sc3c(c2c2nnnn12)CCCC3	-	-	-	-	66.1
Oc1c(C=C2N=c3ccccc3=N2)sc(=S)n1-c1ccccc1	-	-	-	-	-
COc1ccc(C)cc1N(C(=O)Cc1cccs1)C(C(=O)NC1CCCC1)c1ccc(C)o1 (stereo not drawn)	75	.	.	.	-
CCOc1ccc(NC(=O)c2ccccc2SC)cc1	-	-	-	.	-
CCc1cc2ccccc2nc1SCC(=O)NCCc1ccc(OC)c(OC)c1	61	.	.	.	-
CCOC(=O)c1c(NC(=O)CSc2nnnn2-c2ccccc2)sc2c1CCC(C)C2 (stereo not drawn)	-	-	-	-	-
O=C(Nc1nn[nH]n1)c1nc(-c2ccccc2)cc(=O)[nH]1	-	.	.	.	55.0
CCCCc1n[nH]c(=S)n1Cc1ccccc1	-	-	-	-	-
O=C1NC(=O)N(c2ccc(F)cc2)C(=O)/C1=C/c1ccco1	-	.	.	.	53
Cc1[nH]c(=O)[nH]c(=O)c1Cc1cccc2ccccc12	-	-	-	-	-
COc1ccc(N=c2oc3c(OC)cccc3cc2C(=O)NC2CCCC2)cc1	79	.	.	.	-
COC(=O)CC[C@@H](C)[C@@H]1CC[C@@H]2[C@H]3CC[C@H]4C[C@@H](O)CC[C@]4(C)[C@@H]3CC[C@]21C	-	.	.	.	42.5
CC(=O)c1ccc(NC(=O)Nc2ccc3c(c2)N(C)C(=O)CS3)cc1	-	-	-	-	79.0
S=c1nc[nH]c2c1[nH]c1ccc(Cl)cc12	61.4	-	-	.	-
COc1ccccc1Sc1ccccc1/C=N/NC(N)=O	-	-	-	15.4	-
Cc1ccc(-n2c(SCC(=O)N3CCCC(C)C3)nnc2-c2ccco2)cc1 (stereo not drawn)	-	.	.	.	93.2
SMILES	EP2 modulator	m-calpain inh	Furin inh	HMGR II inh	PGE2 EP2 inh
CCNC(=S)NNC(=O)c1cc(-c2cccnc2)nc2ccccc12	-	-	-	-	43.5
CC(=NCCc1c(C)[nH]c2ccc(OC(F)(F)F)cc12)C1=C(O)CC(c2ccccc2)CC1=O (stereo not drawn)	-	-	-	12	-
O=C(Cn1nc(C(F)(F)F)c2c1CCC2)Nc1ccc(Cl)c(Cl)c1	-	.	.	.	-
CCCCN(CCCC)C(=O)c1sc2nc(N3CCOCC3)c3c(c2c1N)CCCC3	87	-	-	.	-
COc1ccc(-c2nnc(SCC(=O)N3CCC(C)CC3)n2-c2ccccc2)cc1OC	-	.	.	.	-
CCOC(=O)c1oc2ccccc2c1CSc1nnc(-c2ccco2)o1	-	-	-	-	-
O=[N+]([O-])c1ccc(NCc2ccc(Cl)cc2)nc1	-	80	-	.	-
Cc1c(-n2cnnn2)c(=O)n(-c2ccccc2)n1C	-	.	.	.	-
COCCn1c(SCC(=O)Nc2ccc3c(c2)OCCO3)nnc1-c1ccccc1	-	.	.	.	-
O=C(O)c1ccc(-c2ccc(/C=N/Nc3ccc([N+](=O)[O-])cc3)o2)cc1	-	-	-	.	46.1
COc1ccc(CNc2cc([N+](=O)[O-])ccc2OC)cc1	-	-	-	-	-
CCCn1c(SCC(=O)OC)nc2c1c(=O)n(C)c(=O)n2C	-	.	.	.	-
O=C(Nc1ccncc1)c1cn(-c2ccccc2)nc1-c1cccs1	-	-	-	13	.
COc1cc(OC)cc(-c2nnc(SCC(=O)Nc3ccccc3F)o2)c1	-	.	.	.	-
